Assay results from the supplement of paper PMC8699584.
Where “and” joins values, the source holds several entries; their conditions need not be identical. Equal values may be shown once. Where a name gives a salt, the structure may show the parent alone. ± gives the standard deviation of the averaged measurements.

Assays:
Molm13 = test: cell viability relative to DMSO control (bortezomib = 0%); higher = less growth inhibition; settings: 10 nM; 72 h
Summary of the method: (§1)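 In duplicate runs, a library of 679 approved and investigational compounds in 384-well plates received acute myeloid leukemia cells at 1000 cells per well in 50 µL, with each compound at a single 10 nM dose for 72 h. CellTiter-Glo luminescence, read on an EnVision reader, served as the viability measure. Each plate was normalized by linear regression between DMSO-treated cells (100%) and positive-control-treated cells (0%).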

Mv4-11 = test: as above; settings: 10 nM; 72 h
Summary of the method: as §1

Compound: COc1cc2ncnc(Nc3ccc(F)c(Cl)c3)c2cc1OCCCN1CCOCC1 [Gefitinib (ZD1839)]
- cell viability (Molm13): 110 ± 23%
- cell viability (Mv4-11): 116 ± 1.7%

Compound: Cc1cc(Nc2cc(CN3CCOCC3)c3nc(C)c(Cc4ccc(Cl)cc4F)n3n2)n[nH]1
- cell viability (Molm13): 82.5 ± 8.9%
- cell viability (Mv4-11): 113 ± 2%

Compound: O=C(NOCC1CC1)c1cc(Br)c(F)c(F)c1Nc1ccc(I)cc1Cl
- cell viability (Molm13): 110 ± 11%
- cell viability (Mv4-11): 113 ± 2.4%

Compound: Cc1cncc2cccc(S(=O)(=O)N3CCCN(C(=O)CN)C[C@@H]3C)c12 [(S)-Glycyl-H-1152 (hydrochloride)]
- cell viability (Molm13): 110 ± 9.1%
- cell viability (Mv4-11): 97.4 ± 11%

Compound: Cc1[nH]c(/C=C2\C(=O)Nc3ccccc32)c(C)c1CCC(=O)O [TSU-68 (SU6668, Orantinib)]
- cell viability (Molm13): 93.8 ± 2.3%
- cell viability (Mv4-11): 122 ± 14%

Compound: CC(=O)/C(C)=N/O [2,3-Butanedione 2-Monoxime]
- cell viability (Molm13): 79.4 ± 21%
- cell viability (Mv4-11): 119 ± 7.6%

Compound: CS(=O)(=O)CCNCc1ccc(-c2ccc3ncnc(Nc4ccc(OCc5cccc(F)c5)c(Cl)c4)c3c2)o1 [Lapatinib ditosylate monohydrate]
- cell viability (Molm13): 137 ± 32%
- cell viability (Mv4-11): 108 ± 17%

Compound: CCOc1ccn(-c2ccc(F)cc2)c(=O)c1C(=O)Nc1ccc(Oc2ccnc(N)c2Cl)c(F)c1
- cell viability (Molm13): 102.7 ± 0.96%
- cell viability (Mv4-11): 114 ± 7%

Compound: CC[C@@H]1C(=O)N(C)c2cnc(Nc3ccc(C(=O)NC4CCN(C)CC4)cc3OC)nc2N1C1CCCC1
- cell viability (Molm13): 64.7 ± 9.6%
- cell viability (Mv4-11): 96.8 ± 16%

Compound: CN(C)Cc1cccc(N/C(=C2\C(=O)Nc3cc(C(N)=O)ccc32)c2ccccc2)c1
- cell viability (Molm13): 114 ± 4.6%
- cell viability (Mv4-11): 134 ± 3.4%

Compound: O=C(NC[C@H](O)CO)c1ccncc1Nc1ccc(I)cc1F
- cell viability (Molm13): 91.6% and 95%
- cell viability (Mv4-11): 103% and 92.3%

Compound: N#C/C(=C\c1ccc(O)c(O)c1)C(=O)NCc1ccccc1
- cell viability (Molm13): 96.4 ± 11%
- cell viability (Mv4-11): 100.7 ± 0.73%

Compound: CC1(C)CNc2cc(NC(=O)c3cccnc3NCc3ccncc3)ccc21 [Motesanib Diphosphate (AMG-706)]
- cell viability (Molm13): 89.2 ± 9.9%
- cell viability (Mv4-11): 106 ± 12%

Compound: Cc1cccc(CC(=O)N2CCc3c2ccc(-c2cn(C)c4ncnc(N)c24)c3F)n1
- cell viability (Molm13): 114 ± 3.6%
- cell viability (Mv4-11): 119 ± 22%

Compound: CC[C@H](CO)Nc1nc(NCc2ccccc2)c2ncn(C(C)C)c2n1 [(R)-Roscovitine]
- cell viability (Molm13): 105 ± 9.1%
- cell viability (Mv4-11): 103 ± 15%

Compound: Cc1cc(Nc2ncnc3ccc(NC4=NC(C)(C)CO4)cc23)ccc1Oc1ccn2ncnc2c1 [Irbinitinib(ARRY-380; ONT-380)]
- cell viability (Molm13): 103 ± 17%
- cell viability (Mv4-11): 112 ± 8.3%

Compound: Cc1cc(C)c(/C=C2\C(=O)Nc3ccccc32)[nH]1 [Semaxanib (SU5416)]
- cell viability (Molm13): 82.4 ± 11%
- cell viability (Mv4-11): 98 ± 16%

Compound: CS(=O)(=O)N1CCN(Cc2cc3nc(-c4cccc5[nH]ncc45)nc(N4CCOCC4)c3s2)CC1
- cell viability (Molm13): 89.9 ± 12%
- cell viability (Mv4-11): 106.7 ± 0.54%

Compound: CN(C)Cc1cccc(N=C(c2ccccc2)c2c(O)[nH]c3cc(C(=O)N(C)C)ccc23)c1
- cell viability (Molm13): 108 ± 4.4%
- cell viability (Mv4-11): 111 ± 12%

Compound: CN(C)C(=N)NC(=N)N [Metformin hydrochloride]
- cell viability (Molm13): 104 ± 25%
- cell viability (Mv4-11): 90.48 ± 0.55%

Compound: COc1cc(Nc2ncc(F)c(Nc3ccc4c(n3)N(COP(=O)(O)O)C(=O)C(C)(C)O4)n2)cc(OC)c1OC [Fostamatinib (R788)]
- cell viability (Molm13): 99.7 ± 0.34%
- cell viability (Mv4-11): 104 ± 1.8%

Compound: Nc1ncnc2c1c(I)cn2[C@@H]1O[C@H](CO)[C@@H](O)[C@H]1O [5-Iodotubercidin]
- cell viability (Molm13): 92.65 ± 0.91%
- cell viability (Mv4-11): 87.1 ± 4.9%

Compound: CCc1cnn2c(NCc3ccc[n+]([O-])c3)cc(N3CCCC[C@H]3CCO)nc12
- cell viability (Molm13): 93.2 ± 28%
- cell viability (Mv4-11): 86.6 ± 15%

Compound: CN(c1ncccc1CNc1nc(Nc2ccc3c(c2)CC(=O)N3)ncc1C(F)(F)F)S(C)(=O)=O
- cell viability (Molm13): 98 ± 2.3%
- cell viability (Mv4-11): 105 ± 8.8%

Compound: CC1(C)C=Cc2c(ccc3c2OC[C@@H](c2ccc(O)cc2O)C3)O1 [Glabridin]
- cell viability (Molm13): 100 ± 12%
- cell viability (Mv4-11): 99 ± 1.6%

Compound: CCOc1cn(-c2ccc(F)cc2C)nc1C(=O)Nc1ccc(Oc2ccnc3cc(OC)c(OC)cc23)c(F)c1
- cell viability (Molm13): 112 ± 20%
- cell viability (Mv4-11): 109 ± 2.8%

Compound: Cc1cn(-c2cc(NC(=O)c3ccc(C)c(Nc4nccc(-c5cccnc5)n4)c3)cc(C(F)(F)F)c2)cn1 [Nilotinib (AMN-107)]
- cell viability (Molm13): 108 ± 9%
- cell viability (Mv4-11): 112 ± 16%

Compound: CN(C)C/C=C/C(=O)Nc1cc2c(Nc3ccc(F)c(Cl)c3)ncnc2cc1O[C@H]1CCOC1 [Afatinib (BIBW2992) Dimaleate]
- cell viability (Molm13): 108 ± 11%
- cell viability (Mv4-11): 102 ± 7.5%

Compound: CC(C)n1cnc2c(NCc3ccccc3)nc(NCCCO)nc21 [Bohemine]
- cell viability (Molm13): 95.3 ± 4.3%
- cell viability (Mv4-11): 103 ± 13%

Compound: Cc1cccc(-c2[nH]c(C(C)(C)C)nc2-c2ccc3c(c2)OCO3)n1
- cell viability (Molm13): 118 ± 26%
- cell viability (Mv4-11): 107 ± 20%

Compound: Cc1c(C)c2c(c(C)c1O)CC[C@@](C)(CCC[C@H](C)CCC[C@H](C)CCCC(C)C)O2 [Vitamin E]
- cell viability (Molm13): 93.3 ± 1.1%
- cell viability (Mv4-11): 107 ± 16%

Compound: O=[N+]([O-])c1ccc(-c2nc(-c3ccc(F)cc3)c(-c3ccncc3)[nH]2)cc1
- cell viability (Molm13): 99.9 ± 5.5%
- cell viability (Mv4-11): 101 ± 5.5%

Compound: Cc1ncc(CO)c(CO)c1O [Pyridoxine]
- cell viability (Molm13): 95.3 ± 26%
- cell viability (Mv4-11): 114 ± 20%

Compound: C=CCn1c(=O)c2cnc(Nc3ccc(N4CCN(C)CC4)cc3)nc2n1-c1cccc(C(C)(C)O)n1
- cell viability (Molm13): 93.6 ± 20%
- cell viability (Mv4-11): 95.2 ± 2.1%
